The record followed here is ChEMBL document CHEMBL2218924, “A broad activity screen in support of a chemogenomic map for kinase signalling research and drug discovery” (Biochem J, 2013).

The target of assay [1] is T1, Serine/threonine-protein kinase TBK1 (Homo sapiens) (UniProt Q9UHD2).
T1 sequence (whole entry): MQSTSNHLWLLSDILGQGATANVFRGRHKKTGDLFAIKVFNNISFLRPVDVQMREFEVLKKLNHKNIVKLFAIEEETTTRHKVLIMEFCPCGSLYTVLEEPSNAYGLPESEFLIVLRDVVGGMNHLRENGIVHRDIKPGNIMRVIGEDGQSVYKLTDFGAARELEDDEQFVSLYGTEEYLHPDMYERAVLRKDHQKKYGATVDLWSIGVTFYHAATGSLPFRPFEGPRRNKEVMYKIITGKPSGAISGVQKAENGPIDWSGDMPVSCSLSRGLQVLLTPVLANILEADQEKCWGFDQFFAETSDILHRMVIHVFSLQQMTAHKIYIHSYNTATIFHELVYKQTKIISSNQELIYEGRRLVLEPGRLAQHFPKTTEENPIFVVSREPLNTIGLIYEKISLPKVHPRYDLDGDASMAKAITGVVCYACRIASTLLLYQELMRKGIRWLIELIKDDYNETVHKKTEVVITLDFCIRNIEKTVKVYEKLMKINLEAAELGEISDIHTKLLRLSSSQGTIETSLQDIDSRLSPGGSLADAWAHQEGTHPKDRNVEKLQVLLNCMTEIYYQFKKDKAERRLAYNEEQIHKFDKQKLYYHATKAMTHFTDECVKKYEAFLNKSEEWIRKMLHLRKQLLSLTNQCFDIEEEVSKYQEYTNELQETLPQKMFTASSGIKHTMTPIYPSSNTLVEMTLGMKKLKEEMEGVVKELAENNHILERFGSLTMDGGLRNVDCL
The settings on record: at 10 µM.

Assay [2] addresses T2, TGF-beta receptor type-1 (Homo sapiens) (UniProt P36897).
T2 sequence (whole entry): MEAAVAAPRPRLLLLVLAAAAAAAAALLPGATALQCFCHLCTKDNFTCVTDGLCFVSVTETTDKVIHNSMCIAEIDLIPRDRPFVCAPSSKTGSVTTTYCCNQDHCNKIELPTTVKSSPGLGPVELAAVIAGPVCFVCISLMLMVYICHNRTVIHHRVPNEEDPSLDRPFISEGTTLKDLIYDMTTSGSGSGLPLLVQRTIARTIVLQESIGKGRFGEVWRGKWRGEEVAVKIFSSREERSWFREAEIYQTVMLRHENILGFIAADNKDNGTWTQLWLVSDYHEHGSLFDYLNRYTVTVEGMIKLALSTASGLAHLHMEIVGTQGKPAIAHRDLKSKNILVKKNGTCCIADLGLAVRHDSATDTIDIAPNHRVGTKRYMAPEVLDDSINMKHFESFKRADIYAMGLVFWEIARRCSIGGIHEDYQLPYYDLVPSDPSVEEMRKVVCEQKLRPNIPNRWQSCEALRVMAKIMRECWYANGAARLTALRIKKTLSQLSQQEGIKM
The settings on record: at 1 µM.

The target of assay [3] is T2, TGF-beta receptor type-1 (Homo sapiens). The settings on record: at 10 µM.
The target of assay [4] is Insulin-like growth factor 1 receptor (Homo sapiens) (UniProt P08069). The settings on record: at 1 µM.
The target is the same in assay [5]. The settings on record: at 10 µM.
Assay [6] has as its target T3, Inhibitor of nuclear factor kappa-B kinase subunit alpha (Homo sapiens) (UniProt O15111).
T3 sequence (whole entry): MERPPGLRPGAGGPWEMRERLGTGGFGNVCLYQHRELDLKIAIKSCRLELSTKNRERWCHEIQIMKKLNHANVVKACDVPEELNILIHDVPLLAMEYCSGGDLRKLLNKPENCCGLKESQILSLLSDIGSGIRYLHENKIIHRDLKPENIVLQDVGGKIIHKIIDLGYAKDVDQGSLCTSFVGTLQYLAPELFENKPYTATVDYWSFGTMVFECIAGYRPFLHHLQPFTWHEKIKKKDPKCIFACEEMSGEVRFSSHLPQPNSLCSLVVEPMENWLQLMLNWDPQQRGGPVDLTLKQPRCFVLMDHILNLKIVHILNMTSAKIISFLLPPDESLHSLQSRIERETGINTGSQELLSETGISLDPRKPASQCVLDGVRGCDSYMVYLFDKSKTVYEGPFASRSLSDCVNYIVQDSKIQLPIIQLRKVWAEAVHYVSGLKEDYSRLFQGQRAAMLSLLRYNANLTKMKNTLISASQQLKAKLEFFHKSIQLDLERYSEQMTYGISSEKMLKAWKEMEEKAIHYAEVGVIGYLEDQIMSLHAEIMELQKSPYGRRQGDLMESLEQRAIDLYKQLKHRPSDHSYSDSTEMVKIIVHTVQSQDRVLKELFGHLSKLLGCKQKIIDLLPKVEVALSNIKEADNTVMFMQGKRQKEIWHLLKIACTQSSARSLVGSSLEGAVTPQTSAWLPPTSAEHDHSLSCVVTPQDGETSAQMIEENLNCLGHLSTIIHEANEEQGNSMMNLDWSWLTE
The settings on record: at 1 µM.

The target in assay [7] is T3, Inhibitor of nuclear factor kappa-B kinase subunit alpha (Homo sapiens). The settings on record: at 10 µM.
Assay [8] deals with T4, Inhibitor of nuclear factor kappa-B kinase subunit beta (Homo sapiens) (UniProt O14920).
T4 sequence (whole entry): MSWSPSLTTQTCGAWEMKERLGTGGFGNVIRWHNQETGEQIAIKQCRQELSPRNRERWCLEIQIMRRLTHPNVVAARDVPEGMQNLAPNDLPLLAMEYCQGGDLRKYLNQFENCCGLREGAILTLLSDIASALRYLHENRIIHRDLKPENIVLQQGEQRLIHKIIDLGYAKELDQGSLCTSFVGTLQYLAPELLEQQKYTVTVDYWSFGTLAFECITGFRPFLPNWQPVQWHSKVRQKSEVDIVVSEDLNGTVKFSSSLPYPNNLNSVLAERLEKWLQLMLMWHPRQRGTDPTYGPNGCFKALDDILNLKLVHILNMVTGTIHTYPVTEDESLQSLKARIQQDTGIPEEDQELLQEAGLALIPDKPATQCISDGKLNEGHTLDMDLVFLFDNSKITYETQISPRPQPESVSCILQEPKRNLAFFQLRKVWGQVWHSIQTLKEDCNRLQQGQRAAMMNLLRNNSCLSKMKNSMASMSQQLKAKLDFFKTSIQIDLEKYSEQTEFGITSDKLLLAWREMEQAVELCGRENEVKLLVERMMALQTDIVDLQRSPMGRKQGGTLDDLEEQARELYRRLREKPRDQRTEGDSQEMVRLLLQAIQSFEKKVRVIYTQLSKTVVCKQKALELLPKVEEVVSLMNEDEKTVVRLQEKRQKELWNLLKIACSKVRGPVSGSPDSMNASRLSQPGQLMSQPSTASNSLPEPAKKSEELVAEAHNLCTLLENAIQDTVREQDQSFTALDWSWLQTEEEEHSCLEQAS
The settings on record: at 1 µM.

Assay [9] concerns the target T4, Inhibitor of nuclear factor kappa-B kinase subunit beta (Homo sapiens). The settings on record: at 10 µM.
In assay [10] the target is Insulin receptor (Homo sapiens) (UniProt P06213). The settings on record: at 1 µM.
Chain of Insulin receptor (Homo sapiens) (P06213 28-758 limits assumed): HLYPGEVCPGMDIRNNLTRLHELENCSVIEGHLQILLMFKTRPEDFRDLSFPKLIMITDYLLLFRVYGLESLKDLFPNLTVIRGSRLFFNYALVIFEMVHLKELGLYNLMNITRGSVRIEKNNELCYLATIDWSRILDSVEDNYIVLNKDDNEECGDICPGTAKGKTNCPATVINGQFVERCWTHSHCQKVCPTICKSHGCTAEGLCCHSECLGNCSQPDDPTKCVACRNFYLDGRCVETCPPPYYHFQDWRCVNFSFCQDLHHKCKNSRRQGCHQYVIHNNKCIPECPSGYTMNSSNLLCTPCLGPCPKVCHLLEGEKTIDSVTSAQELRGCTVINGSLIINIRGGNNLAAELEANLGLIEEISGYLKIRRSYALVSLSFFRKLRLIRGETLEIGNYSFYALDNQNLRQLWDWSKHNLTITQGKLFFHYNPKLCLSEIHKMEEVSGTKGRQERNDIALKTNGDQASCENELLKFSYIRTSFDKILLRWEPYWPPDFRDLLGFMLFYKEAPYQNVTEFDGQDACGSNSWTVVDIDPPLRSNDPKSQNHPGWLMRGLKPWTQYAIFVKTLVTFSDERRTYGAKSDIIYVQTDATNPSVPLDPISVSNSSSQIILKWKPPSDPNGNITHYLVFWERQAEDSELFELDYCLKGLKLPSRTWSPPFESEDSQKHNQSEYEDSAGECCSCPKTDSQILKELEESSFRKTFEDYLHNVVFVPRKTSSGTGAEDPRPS
Chain of Insulin receptor (Homo sapiens) (P06213 763-1382 limits assumed): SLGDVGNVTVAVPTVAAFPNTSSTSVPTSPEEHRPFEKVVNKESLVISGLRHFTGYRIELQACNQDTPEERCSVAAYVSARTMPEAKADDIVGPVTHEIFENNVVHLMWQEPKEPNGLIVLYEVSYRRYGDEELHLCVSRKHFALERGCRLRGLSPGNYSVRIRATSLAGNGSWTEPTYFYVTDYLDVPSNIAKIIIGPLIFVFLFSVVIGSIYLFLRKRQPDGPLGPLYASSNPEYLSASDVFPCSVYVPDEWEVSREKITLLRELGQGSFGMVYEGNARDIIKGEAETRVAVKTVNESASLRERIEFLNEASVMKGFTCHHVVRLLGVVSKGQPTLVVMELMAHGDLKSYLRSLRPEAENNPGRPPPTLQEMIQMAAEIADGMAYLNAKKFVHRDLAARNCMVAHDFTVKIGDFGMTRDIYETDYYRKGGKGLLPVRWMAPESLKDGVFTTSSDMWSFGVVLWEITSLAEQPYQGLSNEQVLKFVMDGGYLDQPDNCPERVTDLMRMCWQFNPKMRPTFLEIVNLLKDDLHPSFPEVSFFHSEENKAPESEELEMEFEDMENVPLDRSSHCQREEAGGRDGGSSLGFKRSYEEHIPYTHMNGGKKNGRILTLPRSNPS

Chain of Insulin-like growth factor 1 receptor (Homo sapiens) (P08069 31-736 limits assumed): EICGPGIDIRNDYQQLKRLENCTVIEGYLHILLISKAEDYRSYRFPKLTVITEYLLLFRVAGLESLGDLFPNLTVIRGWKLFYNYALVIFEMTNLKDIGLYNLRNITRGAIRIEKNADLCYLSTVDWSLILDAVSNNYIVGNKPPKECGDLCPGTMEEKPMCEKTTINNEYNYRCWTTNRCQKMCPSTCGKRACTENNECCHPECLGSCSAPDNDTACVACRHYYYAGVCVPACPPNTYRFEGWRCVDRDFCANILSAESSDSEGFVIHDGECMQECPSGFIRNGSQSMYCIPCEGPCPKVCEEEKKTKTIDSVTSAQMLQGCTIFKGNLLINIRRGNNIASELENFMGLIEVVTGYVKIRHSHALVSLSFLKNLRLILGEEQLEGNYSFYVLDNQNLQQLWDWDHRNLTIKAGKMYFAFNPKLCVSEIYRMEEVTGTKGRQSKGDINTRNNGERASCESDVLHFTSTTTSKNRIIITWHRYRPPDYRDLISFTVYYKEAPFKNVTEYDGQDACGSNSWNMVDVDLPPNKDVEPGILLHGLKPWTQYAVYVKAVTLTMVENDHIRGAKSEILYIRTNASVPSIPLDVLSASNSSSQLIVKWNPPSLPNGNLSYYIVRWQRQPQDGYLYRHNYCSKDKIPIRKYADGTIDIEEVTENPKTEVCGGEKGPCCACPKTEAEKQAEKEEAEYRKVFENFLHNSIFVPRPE
Chain of Insulin-like growth factor 1 receptor (Homo sapiens) (P08069 741-1367 limits assumed): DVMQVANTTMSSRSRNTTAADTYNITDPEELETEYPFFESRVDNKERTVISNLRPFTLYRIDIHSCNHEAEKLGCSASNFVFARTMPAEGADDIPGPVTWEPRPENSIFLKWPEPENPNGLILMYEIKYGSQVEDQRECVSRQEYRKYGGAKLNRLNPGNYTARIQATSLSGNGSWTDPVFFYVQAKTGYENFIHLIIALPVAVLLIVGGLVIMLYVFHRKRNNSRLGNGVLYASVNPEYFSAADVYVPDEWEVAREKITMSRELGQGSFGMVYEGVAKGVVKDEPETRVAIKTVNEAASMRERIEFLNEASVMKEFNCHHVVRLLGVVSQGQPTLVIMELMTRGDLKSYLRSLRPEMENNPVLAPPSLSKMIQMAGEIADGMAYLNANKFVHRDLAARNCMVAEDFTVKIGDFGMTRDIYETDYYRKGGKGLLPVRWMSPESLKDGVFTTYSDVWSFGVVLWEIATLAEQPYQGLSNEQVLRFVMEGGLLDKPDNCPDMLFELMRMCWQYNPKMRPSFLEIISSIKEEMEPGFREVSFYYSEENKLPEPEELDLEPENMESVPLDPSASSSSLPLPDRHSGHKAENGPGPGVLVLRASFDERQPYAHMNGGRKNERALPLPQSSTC

As to `O=C(O)c1ccc2c3c1cccc3c(=O)n1c3ccccc3nc21`, the residual activity in assay [1] was found to be 4%; in [2], 111%; in assay [3], 102%; in [4], 113%; in assay [5] it was 107%; in assay [6], 109%. Besides, the residual activity in [7] came out at 106%; in assay [8], 112%; in assay [9] it was 93%; in assay [10], 117%.
